# From the supplement of paper PMC6555819
# Test system: VDR:RXRa (NR concentration 270 nM, RXRa partner concentration 90 nM)
# Assay: PBM binding z-score (relative to random genomic background probes); higher = stronger binding; sequences stand for … in GC…GCGATTGACAGCGTAGAATGAAGG
# Protocol: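 Protein-binding microarray (Agilent 4x180K custom design, double-stranded 60-nt probes: 5' GC cap, 34-nt variable region, 24-nt constant primer region; full probe sequence given). Purified or IVT nuclear receptor:RXRα heterodimers (3:1 NR:RXRα, mostly 270:90 nM) or homodimers were incubated for 1 h in PBS with 2% milk and no ligand, then detected with Alexa488 antibodies. Fluorescence from o1-orientation probes (~5 replicates averaged) was converted to z-scores against 500 random hg19 background probes. Variable regions are seed direct-repeat (DR0–DR5) sites, all their single-nucleotide variants and half-site ablations.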
row,Sequence,PBM binding z-score
1,ACTTACGGGTCAACGAGGTTGTAGCACGCGTATA,7.54
2,CCTAGCAGGCCAATCTGGGTCAATCAAGGCTTGA,0.445
3,TCTTGTAGATCAAGCAGGTTAAAAAAGCCTGAGT,1.04
4,TATACAGGGACAAAGGCCAGAGTACGAATGTCGA,0.123
5,AGAATGAGGTTACCAAAGATCAGGGACACGCTTG,1.54
6,CGAACTAGCTCATCCAGGACAGTGAATACATTGA,-0.134
7,TCTAGCATGCCAGAGGGTCACTCAAGAGGTACGG,1.46
8,CCTAGCAGGCCAGGGTAACTCAAGCATTTCGCTT,-0.743
9,TCTGCTAGGTCAACGATGGTTAGCTAATCTGCTA,1.26
10,AGAACAAGGGCAATGAGTTGATAGCACGGGTGGC,4.7
11,CCTTGCAGGCCAGGGTCACTCAAGCATTTCGCTT,2.69
12,TAGCCTAGGCCAGATCGGGCCAGTATACGCTATA,-0.802
13,ATCGAAAGGTCGACGAGGTGAGTCTACACCGTTT,5.5
14,CTGACTGGGGCAGAAAGGTTACCATACCATCCGG,1.36
15,CTACCATGGTGAACAAGGTCGTTGATTACTATTC,3.04
16,ATCTCTAGGTAACAGTTCAGTGAATCCCGAGGAT,0.208
17,CGTCAAAGTTCAACTAAAGTAACGTAAAGCACGC,4.08
18,TAGGCTAGGTCATTGGGCCAGTATAGTACGCATC,2.03
19,ATCTCTAGGTAAAGGTAGTTCAGTGAATGCAAAT,1.12
20,GCTCGGAGGACAAGGTGAGAGCTTTGTCCGTAGA,-0.606

row,Sequence,PBM binding z-score
1,ATCTCTAGGCAACAAGTTCAGTGAAAGAGAGGAC,1.82
2,TTACCAAGGTGAAACGTCGTTGATGCACGCCTTG,-0.243
3,AGAATGAGGTAACCAAAGATCAGGGAAACGCTTG,-0.129
4,CCTGCTAGGTCATGGTCAGCAAATCTACAGTATG,1.48
5,GCAGACAGGTGAAACGCGGGTAACTCAGGGTGGC,-0.339
6,CCGAGTAGGTTGTGGGGCATTCAGGCAACGGTGA,-0.367
7,TCTAGTTGGTCACGGAGGTCGCACACGACGGGTA,4.06
8,GCAGCCAGGTGAAACGCAGGTAACTCAGGGTGGC,-0.929
9,TCTGCTAGGTCAACGCTGGTCAGCTAATCTGCTA,1.36
10,AGTCAAAGTTCAGGACGAGGCAACGTAAAGCACG,1.93
11,TCATATAGGTAAGCAGGTGAAAGTCCGTAAGTTA,0.388
12,TGTATTAGTTGATTAGGGCAACCGAAACAGCGGA,0.00753
13,CGTCCAATGTCAAAGGTCAGTGAAGAGATGACGG,3.72
14,TTACCAAGGTGAAAGGCCGTTGATGCACGCCTTG,0.0595
15,AGAACGAGGGCACGCTGAGTTGATAGCTGAGTAG,2.04
16,GCAGACAAGTGAAACGCAGGTAACTCAGGGTGGC,-0.581
17,CCTACTGGGCCAAAAAGGTGATTGATGCCGATAA,-0.0906
18,CCTACTGGGCCATTCAGAGGTCATTCATCATATG,4.26
19,TCTAGTTGGTCATAGGTCACACACTCGAAATGCG,3.19
20,TTACCAAGGTGAAAGGTCGTTGATGCACGCCTTG,3.14
